Screens (PubChem BioAssay)
In the library only some 6.7% were active in any assay of this set; here they are far more common.
T cruzi growth-1 – inhibitors of T. cruzi proliferation; T. cruzi beta-gal in NIH3T3, GalScreen luminescence, 90 h; inhibition, % at 8.34 µM; 77,000 compounds, 5.9% hits;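 active = mean inhibition above about 93%, with at least 55% of replicates each passing it, limit read from the data, passing the limit was not always enough; inconclusive = only one of those two conditions holds; inactive = neither condition holds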
C diff HTS – inhibitors of Clostridium difficile growth; Clostridium difficile clinical isolate growth, OD600, 24 h; active compounds read low; growth activity, negative = inhibition, % at 16 µg/mL (by protocol); 86,000 compounds, 0.25% hits; AID 1259249;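 active = mean growth activity at or below -80% and every replicate also at or below -80%; inconclusive = mean at or below -80% but some replicate above -80%; inactive = mean growth activity above -80%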;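 also: 0% = DMSO wells and -100% = levofloxacin 16 µg/mL wells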
Pf Dd2 growth – P. falciparum Dd2 growth inhibition. 94,000 compounds, 2.3% hits. AID 1159554. activity change, % at 10 µM. SYBR Green, 72 h; active compounds read low; in the data active = activity change below about -80%; inconclusive = no clear call, values can overlap the other calls
T cruzi growth-2 – inhibitors of T. cruzi proliferation | shares compounds with T cruzi growth-1 | T. cruzi beta-gal in NIH3T3, GalScreen luminescence, 90 h | inhibition, % at 8.35 µM | 5,600 compounds, 72% hits;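 active = mean replicate inhibition above about 95% and at least 55% of replicates individually reaching it, limit read from the data; inconclusive = only one of the two criteria is met; inactive = neither criterion is met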
T cruzi growth-3 – Trypanosoma cruzi proliferation inhibition; shares compounds with T cruzi growth-1; T. cruzi beta-gal in NIH3T3, GalScreen luminescence, 90 h; inhibition, % at 2.09 µM; 5,600 compounds, 21% hits; AID 651740;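 active = mean inhibition above about 95%, with at least 55% of replicates also reaching it, limit read from the data; inconclusive = meets just one of the two conditions; inactive = meets neither condition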;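 also: plate controls were neutral control median for no effect and positive control median for full effect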
NIH3T3 tox – cytotoxicity in mouse NIH/3T3 fibroblasts; shares compounds with T cruzi growth-1; NIH/3T3 viability, CellTiter-Glo ATP luminescence, 90 h; cytotoxicity (signal decrease), % at 8.35 µM; 5,600 compounds, 14% hits;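 active = mean signal decrease across replicates above about 35% based on untreated-well scatter, with enough replicates individually passing, limit read from the data; inconclusive = no rule stated though some were filed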;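 also: 0% = median of neutral control wells and 100% = median of positive control wells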
NIH3T3 tox 2 – NIH/3T3 (mouse) viability loss. AID 651744. shares compounds with T cruzi growth-1. inhibition, % at 24.9 µM. NIH/3T3 viability, CellTiter-Glo ATP luminescence, 90 h. 5,600 compounds, 56% hits;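 active = mean loss of cell viability signal at or above a set limit, and enough replicates individually reaching it; inconclusive = meets only the mean limit or only the replicate share; inactive = meets neither condition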;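 also: 0% = median of neutral control wells and 100% = median of positive control wells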
* = called active by the depositor.

Results for CCc1cnc(N2[C@H](C#N)[C@@H](c3ccc(C#CCC4CCCC4)cc3)[C@@H]2CO)s1 ?
T cruzi growth-1: inconclusive; Pf Dd2 growth: 6; T cruzi growth-2: 96*; T cruzi growth-3: 106*; NIH3T3 tox: -15; NIH3T3 tox 2: 104*

What do the screens show for `CCC(=O)N(C)C[C@@H]1Oc2cc(C#CCC3CCCC3)ccc2S(=O)(=O)N([C@H](C)CO)C[C@@H]1C`?
T cruzi growth-1: 105*; C diff HTS: 4; Pf Dd2 growth: -55; T cruzi growth-2: 107*; T cruzi growth-3: 87; NIH3T3 tox: 4; NIH3T3 tox 2: 97*

Results for C/C=C/c1ccc2c(c1)O[C@@H](CN(C)C(=O)CC)[C@H](C)CN([C@@H](C)CO)S2(=O)=O ?
T cruzi growth-1: -42; C diff HTS: 1; Pf Dd2 growth: 16

How did O=S(=O)(c1ccc(F)cc1)N1CCCCN2[C@H](CO)[C@H](c3ccc(C#CC4CC4)cc3)[C@@H]2C1 do in these assays?
T cruzi growth-1: 100; C diff HTS: 12; Pf Dd2 growth: -10

How did CCCC#Cc1ccc([C@@H]2[C@@H](CO)N(C(=O)C3CCOCC3)[C@H]2C#N)cc1 do in these assays?
T cruzi growth-1: 74; C diff HTS: 2; Pf Dd2 growth: -22

What do the screens show for `C[C@@H]1CN([C@H](C)CO)C(=O)Cc2cc(NC(=O)c3ccncc3)ccc2O[C@@H]1CN(C)Cc1ccc(C(=O)Nc2ccccc2N)cc1`?
C diff HTS: 6; Pf Dd2 growth: -75

How did O=C(C[C@@H]1CC[C@H]2[C@@H](COC[C@@H](O)CN2CCC(F)(F)F)O1)N1CCC(Cc2ccccc2)CC1 do in these assays?
T cruzi growth-1: 59; C diff HTS: 0; Pf Dd2 growth: -6

How did COc1ccccc1CN1CC[C@@H]2[C@@H](CO)Nc3ccc(-c4cccc(F)c4)cc3[C@@H]21 do in these assays?
T cruzi growth-1: 49; C diff HTS: -6; Pf Dd2 growth: -68

Results for C[C@@H]1CCCCO[C@@H](CN(C)C(=O)C2CCCCC2)[C@H](C)CN([C@@H](C)CO)C(=O)c2cc(NC(=O)c3ccccc3)ccc2O1 ?
T cruzi growth-1: 14; C diff HTS: -2; Pf Dd2 growth: -20

Results for O=C(O)C[C@H]1C[C@@H]2c3cc(NS(=O)(=O)c4ccccc4)ccc3O[C@@H]2[C@H](CO)O1 ?
T cruzi growth-1: -10; C diff HTS: 3; Pf Dd2 growth: 12

Results for COc1cccc(S(=O)(=O)N2CCCCN3[C@H](C2)[C@H](c2ccc(C#CC4CC4)cc2)[C@@H]3CO)c1 ?
T cruzi growth-1: 72; C diff HTS: 34; Pf Dd2 growth: -22

What do the screens show for `C[C@@H]1CCCCO[C@H](CN(C)C(=O)NC2CCCCC2)[C@H](C)CN([C@@H](C)CO)C(=O)c2cc(NC(=O)Nc3cccc4ccccc34)ccc2O1`?
T cruzi growth-1: 108*; C diff HTS: -12; Pf Dd2 growth: 0; T cruzi growth-2: 106*; T cruzi growth-3: 77; NIH3T3 tox: -28; NIH3T3 tox 2: -2

What do the screens show for `C[C@@H]1CN([C@H](C)CO)C(=O)c2cc(NC(=O)Cc3ccccc3)ccc2O[C@@H](C)CCCCO[C@H]1CN(C)C(=O)Nc1ccccc1`?
T cruzi growth-1: 0; Pf Dd2 growth: -8

What do the screens show for `Cc1noc(C)c1S(=O)(=O)Nc1ccc2c(c1)C(=O)N([C@@H](C)CO)C[C@@H](C)[C@H](CN(C)Cc1ccc(C(F)(F)F)cc1)OCCCC[C@@H](C)O2`?
T cruzi growth-1: 108*; Pf Dd2 growth: -46; T cruzi growth-2: 103*; T cruzi growth-3: 116*; NIH3T3 tox: -51; NIH3T3 tox 2: 105*

Results for COc1ccccc1NC(=O)N1CCCCN2[C@H](C1)[C@@H](c1ccc(-c3cccc(C#N)c3)cc1)[C@@H]2CO ?
T cruzi growth-1: 43; C diff HTS: 6; Pf Dd2 growth: -27

How did C[C@H](CO)N1C[C@H](C)[C@@H](CN(C)Cc2ccc(Oc3ccccc3)cc2)Oc2c(NC(=O)Nc3ccc(C(F)(F)F)cc3)cccc2C1=O do in these assays?
T cruzi growth-1: 129*; C diff HTS: 4; Pf Dd2 growth: -36; T cruzi growth-2: 101*; T cruzi growth-3: 89; NIH3T3 tox: 8; NIH3T3 tox 2: 104*

How did Cc1cccc(S(=O)(=O)N2CCCCN3[C@H](CO)[C@H](c4ccc(C#C[C@H](C)O)cc4)[C@H]3C2)c1 do in these assays?
T cruzi growth-1: 106*; C diff HTS: 6; Pf Dd2 growth: -47; T cruzi growth-2: inconclusive; T cruzi growth-3: 36; NIH3T3 tox: 33; NIH3T3 tox 2: 41*

How did CNC(=O)C[C@@H]1CC[C@@H]2[C@H](COc3ccc(NC(=O)Nc4ccccc4F)cc3C(=O)N2C)O1 do in these assays?
T cruzi growth-1: 38; C diff HTS: 7; Pf Dd2 growth: -31

How did CCCNC(=O)N[C@@H]1C=C[C@H](CC(=O)NCCc2ccccc2)O[C@@H]1CO do in these assays?
T cruzi growth-1: -63; Pf Dd2 growth: 11

How did CO[C@H]1CN(C)C(=O)c2ccc(NC(=O)c3nc4ccccc4s3)cc2OC[C@@H](C)N(Cc2cncnc2)C[C@@H]1C do in these assays?
Pf Dd2 growth: 18

How did CN1C(=O)c2cc(NC(=O)c3ccc(F)c(F)c3)ccc2OC[C@H]2O[C@@H](CC(=O)N[C@H]3CCN(Cc4ccccc4)C3)CC[C@H]21 do in these assays?
T cruzi growth-1: 103*; C diff HTS: 2; T cruzi growth-2: 94; T cruzi growth-3: 73; NIH3T3 tox: -15; NIH3T3 tox 2: inconclusive

Results for CCCNC(=O)N1[C@H](C(=O)N2CCCCC2)[C@@H](CO)[C@@H]2Cn3c(ccc(-c4ccc(F)cc4)c3=O)[C@@H]21 ?
T cruzi growth-1: 98*; C diff HTS: -9; T cruzi growth-2: 17; T cruzi growth-3: -19; NIH3T3 tox: -14; NIH3T3 tox 2: 6

How did CC(C)NC(=O)N1CCCCN2[C@H](CO)[C@@H](c3ccc(C#Cc4ccccc4F)cc3)[C@@H]2C1 do in these assays?
T cruzi growth-1: 102*; C diff HTS: -1; Pf Dd2 growth: -25; T cruzi growth-2: 108*; T cruzi growth-3: 85; NIH3T3 tox: 16; NIH3T3 tox 2: 105*

How did CN1c2ccc(C#Cc3ccc(F)cc3)cc2[C@H]2[C@H](CCN2S(=O)(=O)c2ccccc2F)[C@@H]1CO do in these assays?
T cruzi growth-1: 77; C diff HTS: -6; Pf Dd2 growth: -9

How did C[C@@H]1CN([C@@H](C)CO)C(=O)c2cc(NS(=O)(=O)c3cccs3)ccc2O[C@@H](C)CCCCO[C@H]1CN(C)Cc1ccc(C(=O)O)cc1 do in these assays?
T cruzi growth-1: -69; C diff HTS: 1; Pf Dd2 growth: 29
